Hits are enriched below; roughly 21% of the tested compounds scored in any of these assays.
Pf growth 96h = P. falciparum growth inhibition at 96 hour, primary screen for plastid delayed-death inhibitors; P. falciparum luciferase reporter growth, 96 h; Potency, µM (titrated, usually from 28.7 µM), inactives show at the highest dose activity change, negative = inhibition, most hits filed as inhibitors; hit rate 6.9% among 320,000; also: potency is read from the fitted curve at half-maximal effect; % is scaled to controls: 0 for no effect and ±100 for the full control effect
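Two parasite generations (96 h, 37 C, 5% CO2) of compound exposure in infected erythrocytes (0.05% parasitemia, 2% hematocrit). Luciferase-reporter P. falciparum; decreased luminescence indicates inhibited growth, aimed at apicoplast-acting delayed death.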
Shiga inhibitor = blocks Shiga toxin action in Vero cells; Vero cells, Shiga toxin protein synthesis inhibition reporter; inhibition, % at 38.7 µM; hit rate 9.2% among 290,000; AID 2315; in the data active = inhibition mostly above about 28%, no sharp cut-off; inactive = mostly below about 43%; also: 0% is about no effect
Pf growth 48h = inhibits P. falciparum growth in the first generation, 48 h; AID 504832; Potency, µM (series often up to 28.7 µM), inactives show at the highest dose activity change, negative = inhibition, actives largely listed as inhibitors; P. falciparum luciferase growth in erythrocytes, 48 h; hit rate 5.9% among 310,000; also: potency is read from the fitted curve at half-maximal effect; % is scaled to controls: 0 for no effect and ±100 for the full control effect
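Read-out is firefly luciferase luminescence from an integrated reporter in P. falciparum, so falling signal marks reduced parasite growth. Infected erythrocytes were at 2% hematocrit and 0.1% parasitemia (final) in Albumax-supplemented RPMI 1640.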
CHX counter = counter-screen for Shiga toxin inhibitors: cycloheximide protein synthesis inhibition; AID 2314; hit rate 12% among 300,000; cell reporter, cycloheximide protein synthesis inhibition counterscreen; max response, %; in the data active = max response mostly above about 13%, no sharp cut-off; inactive = mostly below about 14%; also: read at 38.3 µM for the half of the compounds with a filed dose; 0% is about no effect
* hit, by the source's call. Unless noted, calls follow the shape of the dose curve; as a rule, active = well fitted inhibition curve with a large enough effect; inconclusive = small, poorly fitted or top-dose-only effect, or another doubt; inactive = no such curve, though single readings can be large or run the other way.

What do the screens show for `O=C(NCc1cccc(F)c1F)C1CCC(=O)N(C2CCCCCC2)C1` (stereo not drawn)?
Pf growth 96h: 174%; Shiga inhibitor: 35; Pf growth 48h: -8%; CHX counter: 6

What do the screens show for `CCN(CC)CC(=O)c1c[nH]c2ccccc12`?
Pf growth 96h: 2.9µM*; Shiga inhibitor: -2; Pf growth 48h: -10%; CHX counter: 2

Results for O=C(O)c1ccccc1C(=O)c1ccc2c(c1)N(Cc1ccc(Cl)c(Cl)c1)C(=O)CO2 ?
Pf growth 96h: 0%; Shiga inhibitor: -8; Pf growth 48h: -119%; CHX counter: -2

What do the screens show for `COC(=O)c1cccc(CSC(=S)N2CCCC2)c1`?
Pf growth 96h: 22%; Shiga inhibitor: 36; Pf growth 48h: -2%; CHX counter: 30*

Results for O=C(Nc1ccccc1Cl)OC1CN2CCC1CC2 (stereo not drawn) ?
Pf growth 96h: 14%; Shiga inhibitor: 8; Pf growth 48h: inconclusive; CHX counter: 12

How did N#Cc1c(NC(=O)CCCC(=O)O)sc2c1CCCCC2 do in these assays?
Pf growth 96h: 25%; Shiga inhibitor: 112*; Pf growth 48h: 81%; CHX counter: 34*

What do the screens show for `CC1CN(c2nc3ccccc3nc2C(C#N)C(=O)OC2CCCCC2)CC(C)O1` (stereo not drawn)?
Pf growth 96h: inconclusive; Shiga inhibitor: 1; Pf growth 48h: 2.1µM*; CHX counter: 1

Results for CC(=O)c1cccc(N=Cc2c(O)ccc3ccccc23)c1 ?
Pf growth 96h: -8%; Shiga inhibitor: -3; Pf growth 48h: 12%; CHX counter: 2

Results for Cc1ccc(S(=O)(=O)c2c(N)n(/N=C/c3ccco3)c3nc4ccccc4nc23)cc1 ?
Pf growth 96h: inconclusive; Shiga inhibitor: 11; Pf growth 48h: 6.6µM*; CHX counter: -1

Results for CCC(NC(=S)NCc1ccc(F)cc1)c1ccccc1 (stereo not drawn) ?
Pf growth 96h: inconclusive; Shiga inhibitor: 21; Pf growth 48h: 6.6µM*; CHX counter: -3

Results for COc1cccc(NC(=S)/C(=C(\[O-])c2cc(C)n(-c3ccccc3F)c2C)[n+]2ccc(N(C)C)cc2)c1 ?
Pf growth 96h: 4.1µM*; Shiga inhibitor: 76; Pf growth 48h: inconclusive; CHX counter: 26*

What do the screens show for `CC(O)CN(CCN(CC(C)O)CC(C)O)CC(C)O` (stereo not drawn)?
Pf growth 96h: -14%; Pf growth 48h: 9%

How did Cc1cccc(NCc2ccccc2O)c1 do in these assays?
Pf growth 96h: 8%; Shiga inhibitor: 25; Pf growth 48h: -4%; CHX counter: 18*

How did CC(C)CNC(=O)c1c(N)n(/N=C/c2ccccn2)c2nc3ccccc3nc12 do in these assays?
Pf growth 96h: 19%; Shiga inhibitor: -13; Pf growth 48h: inconclusive; CHX counter: -2

What do the screens show for `O=C(CSc1nnc(NC(=O)c2ccco2)s1)Nc1cccc(F)c1`?
Pf growth 96h: 64%; Shiga inhibitor: 78*; Pf growth 48h: 65%; CHX counter: 32*

What do the screens show for `CCOC(=O)C1=C(O)c2ccccc2C(=O)/C1=C\c1ccc(C)cc1`?
Pf growth 96h: 4.1µM*; Shiga inhibitor: 16; Pf growth 48h: 2.9µM*; CHX counter: -1

How did CCC(C)(C)NC(=O)C(c1ccc(C)o1)N(Cc1ccc2c(c1)OCO2)C(=O)c1snc(C(N)=O)c1N (stereo not drawn) do in these assays?
Pf growth 96h: inconclusive; Shiga inhibitor: -12; Pf growth 48h: -12%; CHX counter: -5

How did Cc1ccc(OC(C)C(=O)N2CCc3ccccc32)cc1 (stereo not drawn) do in these assays?
Shiga inhibitor: -34; Pf growth 48h: 2.9µM*; CHX counter: 1

What do the screens show for `CCCOc1ccc(C(C)=O)cc1CSCCC#N`?
Pf growth 96h: inconclusive; Shiga inhibitor: 1; Pf growth 48h: -28%; CHX counter: -1

How did COc1ccc(OC)c(NC(=O)CCN2CCN(c3ccccc3F)CC2)c1 do in these assays?
Pf growth 96h: 6%; Shiga inhibitor: -13; CHX counter: -2

What do the screens show for `COc1ccc(COC(=O)CCS(=O)(=O)c2ccc(C)cc2)cc1F`?
Pf growth 96h: 63%; Pf growth 48h: -16%

What do the screens show for `CC[C@H](CO)Nc1nc(Nc2cccc(Cl)c2)c2ncn(C(C)C)c2n1`?
Pf growth 96h: 5.2µM*; Shiga inhibitor: 22; Pf growth 48h: 12µM*; CHX counter: 10*

Compound activity as filed in PubChem BioAssay.
